Unmarked numbers belong to inactive results.
Each compound was assayed on Vero E6 infected with SARS-CoV-2 (assay: inhibition of SARS-CoV-2 cytopathic effect; higher = more antiviral protection, active = above 15). Settings: 8.33 nM; 48 h.

Row | Compound | inhibition of SARS-CoV-2 cytopathic effect [%]
1 | CCCN(CCc1cccs1)[C@H]1CCc2c(O)cccc2C1 [rotigotine] | -0.89
2 | CC(=O)N[C@@H](Cc1c[nH]c2ccccc12)C(=O)OCc1cc(C(F)(F)F)cc(C(F)(F)F)c1 | 1.3
3 | CCOc1ccccc1C(N)=O [ethenzamide] | 3.1
4 | OCCN1CCN(CCCN2c3ccccc3C=Cc3ccccc32)CC1 [opipramol] | 1.37
5 | C[C@H](Oc1cc(-c2cnn(C3CCNCC3)c2)cnc1N)c1c(Cl)ccc(F)c1Cl [crizotinib-(S)] | -0.2
6 | CCC(=O)O[C@]1(C(=O)CO)CC[C@H]2[C@@H]3CCC4=CC(=O)CC[C@]4(C)[C@H]3CC[C@@]21C | 0.06
7 | Cc1cccc(-c2n[nH]cc2-c2ccc3ncccc3n2)n1 [repsox] | 2.3
8 | O=C(Cc1ccc(-c2ccc(OCCN3CCOCC3)cc2)cn1)NCc1ccccc1 | 0.24
9 | Nc1ncnc2nc(-c3ccc(N4CCOCC4)nc3)cc(-c3cccc(Br)c3)c12 | -1.24
10 | Cc1nc(C)c(C)nc1C [chuanxiongzine] | 0.85
11 | O=C(CCCN1CC=C(n2c(=O)[nH]c3ccccc32)CC1)c1ccc(F)cc1 [droperidol] | 3.34
12 | CC1(C)CC[C@]2(NC(=O)C(C)(F)F)CC[C@]3(C)[C@H](C(=O)C=C4[C@@]5(C)C=C(C#N)C(=O)C(C)(C)[C@@H]5CC[C@]43C)[C@@H]2C1 [Omaveloxolone (RTA-408)] | 6.39
13 | N[C@H](C(=O)O)c1ccc(O)cc1 [oxfenicine] | 3.82
14 | CCS(=O)(=O)N1CCC[C@@H]2CN3CCc4cc(OC)ccc4[C@@H]3C[C@@H]21 | 1.49
15 | O=C(Nc1cc(C(F)(F)F)cc(C(F)(F)F)c1)Nc1c(Br)cc(Br)cc1-c1nnn[nH]1 | 1.04
16 | CC(NC(=O)c1ccccc1/N=C/c1c(O)ccc2ccccc12)c1ccccc1 (stereo not drawn) [sirtinol] | -0.75
17 | Cc1ccc(Cl)c(Nc2ccccc2C(=O)O)c1Cl [meclofenamic-acid] | 1.04

Row | Compound | inhibition of SARS-CoV-2 cytopathic effect [%]
18 | COc1cc(-c2cc(-c3cccc(O)c3)cnc2N)cc(OC)c1OC | -1.83
19 | Brc1c(Br)c(Br)c2[nH]nnc2c1Br [4,5,6,7-tetrabromobenzotriazole] | 3.75
20 | C=C(C)CN1CC[C@]23c4c5ccc(O)c4O[C@H]2c2[nH]c4ccccc4c2C[C@@]3(O)C1C5 | -1.87
21 | O=C(Nc1ccccc1F)N[C@H]1N=C(c2ccccc2)c2ccccc2NC1=O | 0.41
22 | O=C(O)[C@@H]1C[C@@H](C2CCCCC2)CN1C(=O)CP(=O)(O)CCCCc1ccccc1 [fosinoprilat] | -5.78
23 | Nc1nc2ccc(OC(F)(F)F)cc2s1 [riluzole] | -3.06
24 | C[C@H](N)C(=O)N[C@@]1(C(=O)O)C[C@@H](Sc2nnc[nH]2)[C@H]2[C@H](C(=O)O)[C@H]21 | -4.35
25 | O=C/C=C/c1ccccc1 [cinnamaldehyde] | 2.28
26 | NS(=O)(=O)c1cc2c(cc1Cl)N=C(CSCc1ccccc1)NS2(=O)=O [benzthiazide] | 0.15
27 | CN1CCN(C2=Cc3ccccc3Oc3ccc(Cl)cc32)CC1 | 0.31
28 | CCCCC(CC)CCC(CC(C)C)OS(=O)(=O)O (stereo not drawn) [sodium-tetradecyl-sulfate] | 3.18
29 | O=C(O)Cc1cccc2c(=O)cc(-c3ccccc3)oc12 [mitoflaxone] | 0.65
30 | Cc1c(N)cccc1Cn1ccc(OCCc2cccs2)cc1=O | 0.73
31 | COc1cc(OCc2cccc(-c3ccccc3)c2C)cc(OC)c1CN1CCCC[C@H]1C(=O)O [PD1-PDL-inhibitor-1] | 1.37
32 | Cc1ccsc1/C=C/C1=NCCCN1C [morantel] | -3.26
33 | CC[C@@H]1C(=O)N(C)c2cnc(Nc3ccc(C(=O)N[C@H]4CC[C@H](N5CCN(CC6CC6)CC5)CC4)cc3OC)nc2N1C(C)C [volasertib] | -1.24
34 | COC(=O)[C@@H](N)CCCNC(=N)N[N+](=O)[O-] | -2.09

Same assay, conditions: 100 nM; 48 h

Row | Compound | inhibition of SARS-CoV-2 cytopathic effect [%]
35 | CCC(=O)O[C@@H]1CC(=O)O[C@H](C)C/C=C/C=C/[C@H](OC(C)=O)[C@H](C)C[C@H](CC=O)[C@H](O[C@@H]2O[C@H](C)[C@@H](O[C@H]3C[C@@](C)(OC(C)=O)[C@@H](OC(=O)CC)[C@H](C)O3)[C@H](N(C)C)[C@H]2O)[C@H]1OC [miocamycin] | 1.33
36 | Cc1ccsc1C(=CCCN1CCC[C@@H](C(=O)O)C1)c1sccc1C [tiagabine] | 0.33
37 | Clc1ccccc1C(c1ccccc1)(c1ccccc1)n1cccn1 | -0.74
38 | CCCCN1CCC(CNC(=O)c2c3n(c4ccccc24)CCCO3)CC1 [piboserod] | 0.6
39 | Cn1cc(C2=C(c3cn(CCCSC(=N)N)c4ccccc34)C(=O)NC2=O)c2ccccc21 [bisindolylmaleimide-IX] | -3.04
40 | CCCN(CCc1cccs1)[C@H]1CCc2c(O)cccc2C1 [rotigotine] | 1.13
41 | CC(=O)N[C@@H](Cc1c[nH]c2ccccc12)C(=O)OCc1cc(C(F)(F)F)cc(C(F)(F)F)c1 | 2.32
42 | CCOc1ccccc1C(N)=O [ethenzamide] | 2.44
43 | OCCN1CCN(CCCN2c3ccccc3C=Cc3ccccc32)CC1 [opipramol] | 1.62
44 | C[C@H](Oc1cc(-c2cnn(C3CCNCC3)c2)cnc1N)c1c(Cl)ccc(F)c1Cl [crizotinib-(S)] | -0.33
45 | CCC(=O)O[C@]1(C(=O)CO)CC[C@H]2[C@@H]3CCC4=CC(=O)CC[C@]4(C)[C@H]3CC[C@@]21C | -0.33
46 | Cc1cccc(-c2n[nH]cc2-c2ccc3ncccc3n2)n1 [repsox] | -2.26
47 | O=C(Cc1ccc(-c2ccc(OCCN3CCOCC3)cc2)cn1)NCc1ccccc1 | -3.29
48 | Nc1ncnc2nc(-c3ccc(N4CCOCC4)nc3)cc(-c3cccc(Br)c3)c12 | -5
49 | Cc1nc(C)c(C)nc1C [chuanxiongzine] | 2.51
50 | O=C(CCCN1CC=C(n2c(=O)[nH]c3ccccc32)CC1)c1ccc(F)cc1 [droperidol] | 0.3
51 | CC1(C)CC[C@]2(NC(=O)C(C)(F)F)CC[C@]3(C)[C@H](C(=O)C=C4[C@@]5(C)C=C(C#N)C(=O)C(C)(C)[C@@H]5CC[C@]43C)[C@@H]2C1 [Omaveloxolone (RTA-408)] | 3.8
52 | N[C@H](C(=O)O)c1ccc(O)cc1 [oxfenicine] | 2.38
53 | CCS(=O)(=O)N1CCC[C@@H]2CN3CCc4cc(OC)ccc4[C@@H]3C[C@@H]21 | 0.02
54 | O=C(Nc1cc(C(F)(F)F)cc(C(F)(F)F)c1)Nc1c(Br)cc(Br)cc1-c1nnn[nH]1 | -0.61

Row | Compound | inhibition of SARS-CoV-2 cytopathic effect [%]
55 | CC(NC(=O)c1ccccc1/N=C/c1c(O)ccc2ccccc12)c1ccccc1 (stereo not drawn) [sirtinol] | -3.54
56 | Cc1ccc(Cl)c(Nc2ccccc2C(=O)O)c1Cl [meclofenamic-acid] | -1.96
57 | COc1cc(-c2cc(-c3cccc(O)c3)cnc2N)cc(OC)c1OC | -1.83
58 | Brc1c(Br)c(Br)c2[nH]nnc2c1Br [4,5,6,7-tetrabromobenzotriazole] | -0.07
59 | C=C(C)CN1CC[C@]23c4c5ccc(O)c4O[C@H]2c2[nH]c4ccccc4c2C[C@@]3(O)C1C5 | 0.33
60 | O=C(Nc1ccccc1F)N[C@H]1N=C(c2ccccc2)c2ccccc2NC1=O | -0.15
61 | O=C(O)[C@@H]1C[C@@H](C2CCCCC2)CN1C(=O)CP(=O)(O)CCCCc1ccccc1 [fosinoprilat] | -5.83
62 | Nc1nc2ccc(OC(F)(F)F)cc2s1 [riluzole] | 0.81
63 | C[C@H](N)C(=O)N[C@@]1(C(=O)O)C[C@@H](Sc2nnc[nH]2)[C@H]2[C@H](C(=O)O)[C@H]21 | -3.65
64 | O=C/C=C/c1ccccc1 [cinnamaldehyde] | 1.04
65 | NS(=O)(=O)c1cc2c(cc1Cl)N=C(CSCc1ccccc1)NS2(=O)=O [benzthiazide] | 0.52
66 | CN1CCN(C2=Cc3ccccc3Oc3ccc(Cl)cc32)CC1 | -0.45
67 | CCCCC(CC)CCC(CC(C)C)OS(=O)(=O)O (stereo not drawn) [sodium-tetradecyl-sulfate] | 2.64
68 | O=C(O)Cc1cccc2c(=O)cc(-c3ccccc3)oc12 [mitoflaxone] | 1.42
69 | Cc1c(N)cccc1Cn1ccc(OCCc2cccs2)cc1=O | 1.31
70 | COc1cc(OCc2cccc(-c3ccccc3)c2C)cc(OC)c1CN1CCCC[C@H]1C(=O)O [PD1-PDL-inhibitor-1] | 5.72
71 | Cc1ccsc1/C=C/C1=NCCCN1C [morantel] | -2.09
72 | CC[C@@H]1C(=O)N(C)c2cnc(Nc3ccc(C(=O)N[C@H]4CC[C@H](N5CCN(CC6CC6)CC5)CC4)cc3OC)nc2N1C(C)C [volasertib] | -0.02
73 | COC(=O)[C@@H](N)CCCNC(=N)N[N+](=O)[O-] | -1.83
